The source of these data is PubChem BioAssay (NCATS).

Assay [1] is described as follows: AP1 Signaling Pathway (AID 357; active = well fitted curve in either direction with a large enough effect, not every such curve was filed as active;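 also: ME-180 reporter cells stimulated with EGF at its EC50 level; % is scaled to controls: 0 for no effect and ±100 for the full control effect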). The conditions noted are these: ME-180 AP-1-bla reporter, EGF-induced, beta-lactamase ratio, 5 h; at 7.69 µM (top of the series) unless noted. Summed up:
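In this screen, ME-180 cells in Opti-MEM with 0.5% dialyzed FBS received EC50 EGF and compound titrations for 5 h. AP-1 reporter beta-lactamase was detected via CCF4 ratio, giving AC50 for positive and negative modulators.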

For assay [2], the target named is Cytochrome P450 1A2 (Homo sapiens) (UniProt P05177). The assay can be described thus: p450-cyp1a2 (AID 410; calls by dose curve). Summed up: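 20nM CYP1A2, 100uM Luciferin-ME (=Km), 100mM KPO4; cpd 10 min RT; +NADPH regen, 60 min RT; stop/detect 20 min; luminescence. Normalized to furafylline 57 uM = full inhibition.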
Cytochrome P450 1A2 (Homo sapiens), sequence (P05177 whole entry, looked up): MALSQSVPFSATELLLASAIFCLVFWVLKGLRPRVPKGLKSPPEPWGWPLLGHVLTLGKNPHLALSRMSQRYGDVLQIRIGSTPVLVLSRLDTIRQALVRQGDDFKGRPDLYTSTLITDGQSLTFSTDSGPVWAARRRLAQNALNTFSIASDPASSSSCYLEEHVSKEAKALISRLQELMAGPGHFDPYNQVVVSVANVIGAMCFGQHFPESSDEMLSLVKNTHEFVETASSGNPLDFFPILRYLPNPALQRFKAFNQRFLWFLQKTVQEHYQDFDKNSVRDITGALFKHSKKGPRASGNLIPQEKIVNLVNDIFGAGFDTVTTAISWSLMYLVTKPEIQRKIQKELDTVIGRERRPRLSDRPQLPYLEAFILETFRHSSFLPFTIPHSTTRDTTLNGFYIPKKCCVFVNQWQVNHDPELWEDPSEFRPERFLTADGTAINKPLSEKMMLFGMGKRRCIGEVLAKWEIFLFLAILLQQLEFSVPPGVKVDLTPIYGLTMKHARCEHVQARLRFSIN
Assay [3] can be described thus: NFAT Signaling Pathway (AID 444; active = well fitted curve in either direction with a large enough effect, not every such curve was filed as active;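 also: carbachol stimulus at about its EC50 of 1 µM final; % is scaled to controls: 0 for no effect and ±100 for the full control effect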). The conditions noted are these: Jurkat NFAT-bla M1, carbachol, beta-lactamase ratio, 5 h; at 7.69 µM (top of the series) unless noted. Summed up:
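Read-out: CCF4 FRET ratio (460 nm/530 nm) after 1 h RT dye loading, used for %activity and AC50 from titration series. Cells: Jurkat NFAT-β-lactamase/M1 line, treated with compound plus 1 uM carbachol for 5 h, 37 °C.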

Assay [4] in a line: Stat Signaling Pathway (AID 446; active = well fitted curve in either direction with a large enough effect, not every such curve was filed as active;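 also: ME-180 cervical cancer cells given 40 pM IL-6 alongside compound; SIE-controlled beta-lactamase reporter measured as 460/530 nm FRET emission ratio; % is scaled to controls: 0 for no effect and ±100 for the full control effect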). The note with it: ME-180 (cervical carcinoma) SIE beta-lactamase reporter, IL-6 stimulated, 5 h; at 7.69 µM (top of the series) unless noted. Summed up:
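FRET read-out (405 nm excitation, 460/530 nm emission) of a beta-lactamase reporter under a STAT-inducible element in ME-180 cervical carcinoma cells. Cells with compound receive 40 pM IL-6 for 5 h. Values are normalised to AC90 stimulation and AC90 JAK-inhibitor controls.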

Assay [5] has as its target Glucocorticoid receptor (Homo sapiens) (UniProt P04150). As to the kind of experiment: GR-EFC Redistribution (AID 451; calls by dose curve; also: potency is read from the fitted curve at half-maximal effect). The note with it: CHO-K1 GR-EFC translocation, beta-gal luminescence, 2 h. Summed up: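 Translocation of GR-ED fusion to nuclear EA restores b-gal, read by luminescence after 1 h room-temperature detection. Engineered CHO-K1 biosensor cells, 1,000/well, exposed 2 h at 37 C to titrations up to 46 uM final.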

The target of assay [6] is Mitogen-activated protein kinase 10 (Mus musculus) (UniProt Q61831). The assay can be described thus: JNK3 AlphaScreen Assay (AID 530; active = well fitted curve in either direction with a large enough effect, not every such curve was filed as active;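 also: kinase came from lysate of stimulated human HepG2 cells; signal reports phosphorylation of biotinylated GST-cJun 1-79 at Ser73 with 10 µM ATP; % is scaled to controls: 0 for no effect and ±100 for the full control effect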). Summed up:
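Kinase buffer: 20 mM Tris-HCl pH 7.6, 10 mM MgCl2, 1 mM DTT, 0.1 mM Na3VO4, 0.01% Tween-20; ATP 10 uM. Substrate biotin-GST-cJun(1-79), enzyme from activated HepG2 lysates. Detection by Ser73 phospho-antibody AlphaScreen.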

Assay [7] concerns the target 3',5'-cyclic-AMP phosphodiesterase 4B (Homo sapiens) (UniProt Q07343). As to the kind of experiment: qHTS Assay for Inhibitors of PDE-IV (AID 607; active = well fitted activation curve with a large enough effect in the main read-out, with a control signal flat, not every such curve was filed as active; also: % of control where 0% means no effect). Summed up: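 Cell-based read-out of cAMP via a modified cyclic nucleotide-gated channel and membrane potential dye (535/590 nm) in HEK293 cells expressing PDE4 endogenously. Compounds tested up to 22.9 uM final; 100 uM RO 20-1724 reference.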

Assay [8] is described as follows: qHTS Assay for Lipid Storage Modulators (AID 1519; calls by dose curve). The note with it: Drosophila S3 cells, BODIPY lipid droplet/cell ratio, laser cytometry, cells loaded with oleic acid. Summed up:
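Cells seeded at 5,000 per well were treated with compounds over a concentration series and loaded with oleic acid (400 uM, as added). Lipid droplet fluorescence (488 nm excitation, 500-530 nm channel) was read by laser-scanning cytometry and normalized to 20 uM Triacsin C.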

Assay [9] in a line: Primary qHTS for small molecule stabilizers of the endoplasmic reticulum resident proteome: Secreted ER Calcium Modulated Protein (SERCaMP) assay (AID 1508630). Also: % is scaled to controls: 0 for no effect and ±100 for the full control effect. Summed up: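 The SH-SY5Y reporter protocol was run at 3 concentrations up to 38.3 uM (primary) or 11 concentrations (follow-up): 16 h compound, 100 nM thapsigargin for 4 h, then extracellular luciferase luminescence.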

The nature of assay [10]: Primary qHTS for inhibitors of nuclear receptor binding SET domain protein 2 (NSD2) in an isogenic RCH-ACV NSD2 p.E1099K mutant (9B) (AID 1645876). Also: nearly all actives have a fitted effect of over 70% in size. Also: potency is read from the fitted curve at half-maximal effect.
Assay [11] is described as follows: Primary qHTS for inhibitors of nuclear receptor binding SET domain protein 2 (NSD2) in an RCH-ACV wild type WT cells (2C) (AID 1645877). Also: nearly all actives have a fitted effect of over 70% in size. Also: potency is read from the fitted curve at half-maximal effect.
The target in assay [12] is Glutathione peroxidase 1 (Homo sapiens) (UniProt P07203). The assay can be described thus: Primary qHTS Assay for Inhibitors of Recombinant Selenoprotein Glutathione Peroxidase 1 (GPX1) (AID 1845191). Also: nearly all actives have a fitted effect of over 65% in size. Summed up: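 NADPH consumption tracked by fluorescence at 340/450 nm between t=0 and t=15 min, room temperature. Final mix: 10 nM GPX1, 100 nM glutathione reductase, 1 mM GSH, 0.5 mM NADPH, 0.5 mM cumene hydroperoxide, 0.01% BSA; 30 min compound–enzyme preincubation.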
Glutathione peroxidase 1 (Homo sapiens), sequence (P07203 whole entry, looked up): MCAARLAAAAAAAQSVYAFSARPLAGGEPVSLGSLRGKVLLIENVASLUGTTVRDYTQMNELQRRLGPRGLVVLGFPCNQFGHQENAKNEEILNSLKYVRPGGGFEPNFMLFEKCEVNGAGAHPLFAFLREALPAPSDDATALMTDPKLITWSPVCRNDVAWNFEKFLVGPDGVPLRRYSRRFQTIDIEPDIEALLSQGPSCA

In assay [13] the target is Phospholipid hydroperoxide glutathione peroxidase GPX4 (Homo sapiens) (UniProt P36969). As to the kind of experiment: Primary qHTS Assay for Inhibitors of Recombinant Selenoprotein Glutathione Peroxidase 4 (GPX4) (AID 1845192). Also: nearly all actives have a fitted effect of over 65% in size. The note with it: outcome: dose series up to 50 µM unless noted. Summed up:
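NADPH consumption followed by fluorescence at 340/450 nm, t=0 and after 15 min at room temperature. Reaction started with cumene hydroperoxide (0.5 mM final) after 30 min compound–GPX4 preincubation; final 200 nM GPX4, 100 nM GR, 1 mM GSH, 0.5 mM NADPH.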

The nature of assay [14]: qHTS drug screen for cell cycle checkpoint inhibitors in PARPi-resistant BRCA-mutant ovarian cancer cell lines. (AID 1963452; calls by dose curve). The note with it: PEO1/OlaR viability, CellTiter-Glo luminescence, 96 h, stronger effect = lower value. Summed up: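 PEO1, PEO4 and PEO1/OlaR ovarian cancer cells, 600 per well, exposed 96 h at 37C to a dilution series. Viability read by CellTiter-Glo luminescence, normalized to DMSO and empty wells; activity summarized as Z-AUC.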

The target of assay [15] is Cytochrome P450 2C9 (Homo sapiens) (UniProt P11712). The assay can be described thus: Cytochrome P450 family 2 subfamily C member 9 (CYP2C9) small molecule antagonists: luciferase biochemical (cell-free) qHTS assay (AID 1645842; active = well fitted curve in the direction sought with a large enough effect in the repeat runs; an effect the other way counts as inactive or inconclusive; also: % is scaled to controls: 0 for no effect and ±100 for the full control effect; nearly all actives have a fitted effect of over 55% in size). Summed up: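 P450-Glo CYP2C9 system: proluciferin substrate with enzyme in mix containing 0.4% BSA, 10 min at room temperature, then NADPH regeneration solution added and incubated 1 h at 37C. Detection reagent stopped reaction; luminescence read after 20 min as RLU.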
Cytochrome P450 2C9 (Homo sapiens), sequence (P11712 whole entry, looked up): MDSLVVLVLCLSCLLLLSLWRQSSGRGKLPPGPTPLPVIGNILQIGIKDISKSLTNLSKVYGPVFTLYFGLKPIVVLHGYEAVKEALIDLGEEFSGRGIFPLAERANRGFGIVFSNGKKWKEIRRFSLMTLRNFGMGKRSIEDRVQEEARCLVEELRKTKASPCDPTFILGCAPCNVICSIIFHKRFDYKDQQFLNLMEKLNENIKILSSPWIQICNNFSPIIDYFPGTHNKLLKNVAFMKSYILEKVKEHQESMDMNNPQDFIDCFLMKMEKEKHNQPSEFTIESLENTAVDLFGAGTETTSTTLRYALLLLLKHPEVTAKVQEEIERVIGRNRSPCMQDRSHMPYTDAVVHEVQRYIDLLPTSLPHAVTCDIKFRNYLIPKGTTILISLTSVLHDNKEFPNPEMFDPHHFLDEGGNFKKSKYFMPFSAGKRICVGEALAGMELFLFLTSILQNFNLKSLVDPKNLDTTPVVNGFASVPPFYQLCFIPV

Assay [16] is described as follows: NCATS anti-infectives library activity on HEK293 viability as a counter-qHTS vs the C. elegans viability qHTS (AID 1745854). Also: % is scaled to controls: 0 for no effect and ±100 for the full control effect. Summed up: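 CellTiter-Glo luminescence, read on a CCD imager, scored viability of HEK293 cells after 24 hr compound exposure at 37C. Library tested in several concentrations, 1:5 steps, up to 41.7 uM; digitonin served as control.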
The mark [17] stands for this setting: measured here: PEO1 parental Z-AUC.

Inconclusive results are not listed. Activity calls are given as the source filed them. Unless noted, calls follow the shape of the dose curve; as a rule, active = well fitted curve in the direction sought with a large enough effect; inconclusive = small, poorly fitted or top-dose-only effect, or another doubt; inactive = no such curve, though single readings can be large; an effect the other way counts as inactive or inconclusive.

Phospholipid hydroperoxide glutathione peroxidase GPX4 (Homo sapiens), sequence (P36969 whole entry, looked up): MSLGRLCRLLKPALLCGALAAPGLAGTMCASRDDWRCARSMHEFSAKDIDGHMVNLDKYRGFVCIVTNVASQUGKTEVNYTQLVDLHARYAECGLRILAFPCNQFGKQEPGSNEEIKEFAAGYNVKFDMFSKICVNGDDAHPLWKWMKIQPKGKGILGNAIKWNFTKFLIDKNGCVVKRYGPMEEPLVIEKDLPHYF
Glucocorticoid receptor (Homo sapiens), sequence (P04150 whole entry, looked up, the tested form may be a part): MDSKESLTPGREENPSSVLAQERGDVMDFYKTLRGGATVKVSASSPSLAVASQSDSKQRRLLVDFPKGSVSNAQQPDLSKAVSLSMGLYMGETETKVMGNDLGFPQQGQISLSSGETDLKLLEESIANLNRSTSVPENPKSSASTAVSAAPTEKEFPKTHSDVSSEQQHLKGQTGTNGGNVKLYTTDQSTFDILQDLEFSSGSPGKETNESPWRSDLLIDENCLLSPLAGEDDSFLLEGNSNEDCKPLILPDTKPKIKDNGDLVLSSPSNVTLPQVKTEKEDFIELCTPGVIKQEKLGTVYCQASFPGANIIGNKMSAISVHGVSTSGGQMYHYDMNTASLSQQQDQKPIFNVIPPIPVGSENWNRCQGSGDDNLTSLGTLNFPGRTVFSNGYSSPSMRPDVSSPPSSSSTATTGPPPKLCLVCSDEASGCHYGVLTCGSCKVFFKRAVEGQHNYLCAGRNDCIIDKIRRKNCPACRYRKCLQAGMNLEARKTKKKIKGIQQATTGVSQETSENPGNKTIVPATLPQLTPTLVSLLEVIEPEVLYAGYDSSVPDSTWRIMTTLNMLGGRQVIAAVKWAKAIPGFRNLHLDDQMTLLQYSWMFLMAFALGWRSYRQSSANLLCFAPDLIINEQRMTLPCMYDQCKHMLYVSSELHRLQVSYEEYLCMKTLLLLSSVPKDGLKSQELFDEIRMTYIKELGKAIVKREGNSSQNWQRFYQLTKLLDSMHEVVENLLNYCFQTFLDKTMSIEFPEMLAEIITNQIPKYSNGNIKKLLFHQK
3',5'-cyclic-AMP phosphodiesterase 4B (Homo sapiens), sequence (Q07343 whole entry, looked up): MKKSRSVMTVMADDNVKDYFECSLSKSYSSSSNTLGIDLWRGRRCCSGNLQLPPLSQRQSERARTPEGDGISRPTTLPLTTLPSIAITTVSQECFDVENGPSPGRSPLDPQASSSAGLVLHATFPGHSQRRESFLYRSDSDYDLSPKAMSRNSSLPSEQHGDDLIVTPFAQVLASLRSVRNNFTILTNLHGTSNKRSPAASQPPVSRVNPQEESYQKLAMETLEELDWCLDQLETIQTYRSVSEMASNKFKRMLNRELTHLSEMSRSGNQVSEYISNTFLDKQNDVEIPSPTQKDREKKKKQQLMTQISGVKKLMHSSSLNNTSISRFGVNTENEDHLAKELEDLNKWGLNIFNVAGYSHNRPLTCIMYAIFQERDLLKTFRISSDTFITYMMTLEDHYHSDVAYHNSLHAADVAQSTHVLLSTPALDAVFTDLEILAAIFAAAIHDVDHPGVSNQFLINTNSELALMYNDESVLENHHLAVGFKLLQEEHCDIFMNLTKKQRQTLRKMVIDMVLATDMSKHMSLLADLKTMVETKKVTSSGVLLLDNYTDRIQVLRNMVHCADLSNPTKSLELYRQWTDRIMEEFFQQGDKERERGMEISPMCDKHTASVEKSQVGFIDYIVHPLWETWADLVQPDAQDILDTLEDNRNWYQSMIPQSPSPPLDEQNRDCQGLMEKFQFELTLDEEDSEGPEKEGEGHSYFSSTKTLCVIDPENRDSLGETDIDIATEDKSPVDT

`O=C(c1csnn1)N1CCC2(CC1)CCN(c1ncccn1)CC2`: the results for the activity change, negative = inhibition in assay [1], in assay [3] and in assay [8] (at 57.5 µM (top of the series)) were -14.3% (inactive), 1.39% (inactive) and 4.97% (inactive), respectively. The Potency entry in [2], in assay [7] and in assay [9] was “inactive” throughout. Further, in [4], the activity, negative = inhibition was -5.07% (inactive). Besides, the Potency in [5] is > 46 µM (inactive). Further, the result in assay [6] was inactive. The max response in assay [8] (measured here: cell count channel max response) was -0.155%; in assay [8] (measured here: lipid channel max response), 6.88%.

In the case of `CN1C(=O)N[C@H](Cc2c[nH]c3c(Cl)cccc23)C1=O`, the Potency result in [10], in assay [11], in assay [12] and in assay [13] was “inactive” each time. In addition, the Z-AUC in assay [14] was 0.358 (inactive); in [14] (setting [17]) it was 0.688; in [14] (measured here: PEO4 Z-AUC), 0.653.

Turning to `CCOc1cc(/C=C2/C(=O)N(c3ccccc3)N=C2C)cc(Cl)c1OCC(=O)OC`, the Potency result in assay [10], in assay [11], in assay [12] and in assay [13] was “inactive” each time. For the same compound, the Z-AUC was 1.36 (inactive) in [14], 1.44 in [14] (setting [17]) and 0.891 in assay [14] (measured here: PEO4 Z-AUC).

With `Cn1cc(/C=C2\C(=O)Nc3cccnc32)c2ccccc21`, the Potency entry in [15], in assay [12] and in assay [13] was “inactive” in each case. Further, the results for the Potency in [10] and in assay [11] were 5.25 µM (active) and 8.33 µM (active), respectively. Also, the Z-AUC in assay [14] is 1.01 (inactive); in [14] (setting [17]), 0.388; in assay [14] (measured here: PEO4 Z-AUC), -0.377.

For the compound `COc1ccc(C(=O)N2CCN(c3ccc4c(c3)CCC(=O)N4)CC2)cc1OC`, the Potency result in assay [10], in [11], in assay [16], in assay [12] and in assay [13] was “inactive” throughout. Besides, the Z-AUC is -0.238 (inactive) in [14], 0.0272 in [14] (setting [17]) and 0.0147 in assay [14] (measured here: PEO4 Z-AUC).

Consider `CC(C)Oc1ccc(-c2nn([C@@H](C)c3oc4ccc(F)cc4c(=O)c3-c3cccc(F)c3)c3ncnc(N)c23)cc1F`, for which the Potency entry in [13] was “inactive”. Also, the Z-AUC in [14] is 0.0255 (inactive); in assay [14] (setting [17]) it was -0.265; in [14] (measured here: PEO4 Z-AUC) it was -0.0554.

For `O=C([O-])C[O-].[Pt+2]`, the Potency entry in assay [10], in assay [11], in [12] and in assay [13] was “inactive” each time.

With `C=CCNC1=C2CC(C)CC(OC)C(O)C(C)/C=C(\C)C(OC(N)=O)C(OC)/C=C/C=C(\C)C(=O)NC(=CC1=O)C2=O` (stereo unspecified), the Potency in assay [10] and in [11] was 1.32 µM (active) each time. Besides, the Potency entry in [12] was “inactive”. Moreover, the Z-AUC in [14] is -0.25 (inactive); in assay [14] (setting [17]), -0.657; in [14] (measured here: PEO4 Z-AUC), -0.0403.

As to `N=C1S/C(=C\c2ccc(-c3ccc4c(c3)C(=O)NC4=O)o2)C(=O)N1c1ccc(Br)cc1`, the Potency result in assay [10], in assay [11] and in assay [12] was “inactive” each time. Besides, the Z-AUC in [14] is 0.761 (inactive); in assay [14] (setting [17]), 0.782; in assay [14] (measured here: PEO4 Z-AUC), 0.462.

Consider `CN1CCN(c2ccc(Nc3ncc4cc(C#N)c(=O)n(C5CCCC5)c4n3)cc2)CC1`, for which the Potency in assay [10] was 0.59 µM (active); in assay [11], 0.525 µM (active). Moreover, the Potency entry in assay [12] and in assay [13] was “inactive” each time. Also, the Z-AUC in assay [14] is -0.464 (inactive); in [14] (setting [17]), 0.47; in assay [14] (measured here: PEO4 Z-AUC), 0.542.

As to `CC(=O)N[C@H]1[C@H](O[C@@H]2c3ccc(c(Cl)c3)Oc3cc4cc(c3O[C@@H]3O[C@H](CO)[C@@H](O)[C@H](O)[C@H]3NC(=O)CCCCCCCC(C)C)Oc3ccc(cc3Cl)C[C@H]3NC(=O)[C@H](N)c5ccc(O)c(c5)Oc5cc(O)cc(c5)[C@H](NC3=O)C(=O)N[C@H]4C(=O)N[C@H]3C(=O)N[C@@H]2C(=O)N[C@@H](C(=O)O)c2cc(O)cc(O[C@H]4O[C@H](CO)[C@@H](O)[C@H](O)[C@@H]4O)c2-c2cc3ccc2O)O[C@H](CO)[C@@H](O)[C@@H]1O`, the Potency entry in [10], in assay [11] and in [13] was “inactive” throughout. Moreover, the Z-AUC was 0.721 (inactive) in assay [14], 0.652 in assay [14] (setting [17]) and 1.05 in assay [14] (measured here: PEO4 Z-AUC).

With `O=C(O)CCCCN(CCc1ccccc1OCc1ccc(CCc2ccccc2)cc1)Cc1ccc(C(=O)O)cc1`, the Potency entry in assay [10], in [11] and in assay [12] was “inactive” in each case. For the same compound, the Z-AUC in assay [14] is 0.163 (inactive); in assay [14] (setting [17]) it was 0.492; in assay [14] (measured here: PEO4 Z-AUC) it was 0.773.

Consider `C=CCN1C[C@H](C(=O)N(CCCN(C)C)C(=O)NCC)CC2c3cccc4[nH]cc(c34)C[C@H]21` (stereo partly specified), for which the Potency result in assay [10], in assay [11] and in assay [13] was “inactive” in each case. Further, the Z-AUC in assay [14] was -0.809 (inactive); in assay [14] (setting [17]) it was -0.35; in assay [14] (measured here: PEO4 Z-AUC), -0.259.
